A short description of experiment [1]: NCI Yeast Anticancer Drug Screen. Data for the rad50 strain (AID 155).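 Further: 0% = growth of vehicle-only cultures of the same strain.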 The following applies: S. cerevisiae rad50 strain growth inhibition, hits give high values; at 50.0 µM unless noted. The essentials:
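Vehicle-treated cultures provide the reference for the growth inhibition reported for compound-exposed, repair-deficient yeast.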

Experiment [2] in a line: NCI Yeast Anticancer Drug Screen. Data for the mec2-1 strain (AID 157). The following applies: S. cerevisiae mec2-1 strain, hits give high values; at 50.0 µM unless noted. The essentials:
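Each compound was tested on mec2-1 yeast, a strain altered in DNA damage repair or cell cycle control. Growth inhibition is reported relative to vehicle.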

Experiment [3] in a line: NCI Yeast Anticancer Drug Screen. Data for the sgs1 mgt1 strain (AID 161).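 Further: 0% = growth of cultures given vehicle only.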 To be noted: S. cerevisiae sgs1 mgt1 strain, hits give high values; at 50.0 µM unless noted. The procedure, abridged:
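Inhibition of yeast growth, normalised to vehicle-treated controls, is reported for a strain bearing genetic alterations in DNA damage repair.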

Experiment [4] can be described thus: NCI Yeast Anticancer Drug Screen. Data for the cln2 rad14 strain (AID 165).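 Further: 0% = growth equal to vehicle treated cultures.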 To be noted: S. cerevisiae cln2 rad14 strain, hits give high values; at 50.0 µM unless noted. The procedure, abridged:
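Test compounds were added to cln2 rad14 yeast cultures; inhibition of growth was then determined by comparison with vehicle treatment.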

Experiment [5] in a line: NCI Yeast Anticancer Drug Screen. Data for the bub3 strain (AID 167). To be noted: S. cerevisiae bub3 mutant strain, hits give high values; at 50.0 µM unless noted. The essentials: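 Mutant yeast screening strain plus compound; vehicle-treated cultures serve as the 0% inhibition reference.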
Experiment [6] in a line: NCI Yeast Anticancer Drug Screen. Data for the mlh1 rad18 strain (AID 175). To be noted: S. cerevisiae mlh1 rad18 strain growth inhibition, hits give high values; at 50.0 µM unless noted. The procedure, abridged:
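Inhibition values reflect reduced growth of mutant yeast versus vehicle-treated controls following compound exposure; the mutations affect DNA damage repair.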

The values that follow come from PubChem BioAssay (NCI).

Structures are written as SMILES. Where “and” joins values, the source holds several entries; their conditions need not be identical. Identical values can stand only once. This is part of a sample that, as a whole, favours compounds with a hit. Of some 79,000 tested, about 15% had one in any assay. Values without a mark were called inactive. Calls of active or inactive are those of the source. No stated cut-off is given here; in the data, active means growth inhibition above about 70%; inactive means the rest.

Consider `O=C1CSC(c2ccc(O)cc2)N1c1nncs1` (stereo not drawn), for which the growth inhibition in experiment [1] was 0.4%; in experiment [2] it was -0.75%; in experiment [3], 16.8%; in experiment [4], -0.55%; in experiment [5], 5.6%; in experiment [6], 11.9%.
In the case of `C=CCCCC12CCCc3cccc(c31)NC2=O` (stereo not drawn), the growth inhibition in experiment [1] was 48.7%; in experiment [2] it was 17.4%; in experiment [3], 24.8%; in experiment [4] it was 48%; in experiment [5], 46.5%; in experiment [6], 34.6%.
Take `CCOC(CN)(OCC)c1ccncc1`: the growth inhibition in experiment [1] was 10.9%; in experiment [2], 14.2%; in experiment [3], 8.65%; in experiment [4], -27.1%; in experiment [5] it was 11.2%; in experiment [6] it was -0.05%.
For the molecule `CSc1nc(SC)c2ncn(C3CC(Oc4ccc(C)cc4)C(COc4ccc(C)cc4)O3)c2n1` (stereo not drawn), the growth inhibition in experiment [1] is 15.8%; in experiment [2], -5.75%; in experiment [3], 17.1%; in experiment [4] it was 10.3%; in experiment [5], 8.45%; in experiment [6] it was -18.2%.
On to `O=C(O)CCC(=O)N1c2ccccc2CC1c1c[nH]c2ccccc12` (stereo not drawn), for which the growth inhibition in experiment [1] was -8.45%; in experiment [2] it was -13.9%; in experiment [3], -6.55%; in experiment [4], 18.6%; in experiment [5] it was 2%; in experiment [6], 5.6%.
For `O=c1cc(-c2ccccc2)[nH]c2c(F)ccc(F)c12`, the growth inhibition is -27.4% in experiment [1]; -46.5% in experiment [2]; -34.5% in experiment [3]; 11.3% in experiment [4]; -34.9% in experiment [5]; -18.9% in experiment [6].
As to `CC(=O)OCC1OC(O)C(NC(=O)C(F)(F)F)C(OC(C)=O)C1OC(C)=O` (stereo not drawn), the growth inhibition in experiment [1] is 99.6% (active); in experiment [2], 99.8% (active); in experiment [3] it was 99.7% (active); in experiment [4], 99% (active); in experiment [5], 99.3% (active); in experiment [6], 99.5% (active).
For the molecule `CC1CN(S(=O)(=O)c2ccccc2)CCN1S(=O)(=O)c1ccccc1` (stereo not drawn), the growth inhibition in experiment [1] is -9.65%; in experiment [2], -4.3%; in experiment [3], -8.35%; in experiment [4], -8.45%; in experiment [5], 1.5%; in experiment [6], -0.55%.
`COC(=O)c1nnn(-c2ccc(Cl)cc2C)c1C(=O)c1ccc(OC)cc1`: the growth inhibition is -33.4% in experiment [1]; 0.95% in experiment [2]; -11.8% in experiment [3]; -2.45% in experiment [4]; -9.1% in experiment [5]; -20.2% in experiment [6].
For `CSC1N=CNc2c1sc(=S)n2-c1ccccc1` (stereo not drawn), the growth inhibition was -20.8% in experiment [1]; 7.75% in experiment [2]; 15.9% in experiment [3]; -3.9% in experiment [4]; -2.85% in experiment [5]; -1.85% in experiment [6].
In the case of `COc1cc(O)c(C/C=C/c2ccccc2)cc1O`, the growth inhibition in experiment [1] is 49.6%; in experiment [2], 21.4%; in experiment [3] it was 27.6%; in experiment [4] it was -12.3%; in experiment [5], 29.1%; in experiment [6], 64.9%.
For the molecule `Cc1cc([N+](=O)[O-])ccc1NC(=O)n1nnc2cc(Cl)ccc21`, the growth inhibition is -5.55% in experiment [1]; 0.35% in experiment [2]; -5.85% in experiment [3]; 1.1% in experiment [4]; 21% in experiment [5]; 6.9% in experiment [6].
Turning to `C/C(CC(C)C)=N/O`, the growth inhibition in experiment [1] is 3.75% and -12.1%; in experiment [2], -3.25% and -4.35%; in experiment [3], -17.5% and -5.85%; in experiment [4] it was -23.2% and -20.5%; in experiment [5] it was -0.4% and 3%; in experiment [6], 11.8% and 9.05%.
Regarding `CC1=C/C(O)CC(=O)Cc2nc(co2)C(=O)N2CCC=C2C(=O)OC(C(C)C)C(C)/C=C\C(=O)NC/C=C\1` (stereo not drawn), the growth inhibition in experiment [1] is 39.5% and -2.6%; in experiment [2], -11.6% and 18.7%; in experiment [3], 22.7% and 0.6%; in experiment [4], 13.9% and 5.6%; in experiment [5], 37.5% and -3%; in experiment [6] it was 35.2% and 2.2%.
Regarding `COC(=O)C1(C)CCCC2(C)c3cc(OC)ccc3C(=O)CC12` (stereo not drawn), the growth inhibition was 24.4% in experiment [1]; 12.7% in experiment [2]; 28% in experiment [3]; 5.95% in experiment [4]; 19.6% in experiment [5]; 21.7% in experiment [6].
With `CC1CCC2(OC1)OC1CC3C4CCC5CC(O)CCC5(C)C4C(O)CC3(C)C1C2C` (stereo not drawn), the growth inhibition in experiment [1] was 42.5%; in experiment [2], 5.65%; in experiment [3], 43%; in experiment [4], 36.8%; in experiment [5], 52.1%; in experiment [6], 24.1%.
For `CN(C)CCl`, the growth inhibition is -1.4% in experiment [1]; -28.2% in experiment [2]; -12.4% in experiment [3]; -4.1% in experiment [4]; -15.5% in experiment [5]; -13.1% in experiment [6].
For the molecule `CCCCCCCCCCCC(=O)OC(COCCC(C)C)COCCC(C)C`, the growth inhibition in experiment [1] is -2.9%; in experiment [2], -5.05%; in experiment [3] it was -3.15%; in experiment [4], -12.1%; in experiment [5], -11.9%; in experiment [6], 12.1%.
